SW480 rerep: A quantitative high throughput screen for small molecules that induce DNA re-replication in SW480 colon adenocarcinoma cells; AID 624297, 2012; 1.8% of 340,000 active; SW480 DNA re-replication, Hoechst DNA content imaging, 48 h; Potency, µM (highest dose often 46.1 µM), for the others: at the highest dose re-replication activation, actives largely listed as activators; further: % of control where 0% means no effect; nearly all actives have a fitted effect of over 55% in size
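Treated cells incubate 48 hr (37 C, 5% CO2), are stained 40 min with Hoechst, and nuclear fluorescence is enumerated; a rise in nuclei with high DNA signal marks re-replication.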
VP16 counter: VP16 counterscreen qHTS for inhibitors of ROR gamma transcriptional activity; 3.5% of 310,000 active; Potency, µM (series often up to 53.6 µM), inactives show at the top dose activity, negative = inhibition, usual class: inhibitors; AID 2546, 2010; Drosophila S2 Gal4-VP16 UAS-luciferase, luminescence, 20 h;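 further: Gal4-VP16 expression switched on by copper sulfate through the metallothionein promoter; on the % scale 0 is the no-effect control and ±100 the full control effect; nearly all actives have a fitted effect of over 50% in size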
RORg inh: qHTS for inhibitors of ROR gamma transcriptional activity. 5.4% of 310,000 active. AID 2551, 2010. Drosophila S2 Gal4-RORgamma UAS-luciferase reporter, 20 h. Potency, µM (titrated, usually from 53.6 µM), for the others: at the highest dose activity change, negative = inhibition, actives largely listed as inhibitors; further: on the % scale 0 is the no-effect control and ±100 the full control effect; nearly all actives have a fitted effect of over 60% in size
Target sequence (P51450 whole entry, looked up, the tested form may be a part): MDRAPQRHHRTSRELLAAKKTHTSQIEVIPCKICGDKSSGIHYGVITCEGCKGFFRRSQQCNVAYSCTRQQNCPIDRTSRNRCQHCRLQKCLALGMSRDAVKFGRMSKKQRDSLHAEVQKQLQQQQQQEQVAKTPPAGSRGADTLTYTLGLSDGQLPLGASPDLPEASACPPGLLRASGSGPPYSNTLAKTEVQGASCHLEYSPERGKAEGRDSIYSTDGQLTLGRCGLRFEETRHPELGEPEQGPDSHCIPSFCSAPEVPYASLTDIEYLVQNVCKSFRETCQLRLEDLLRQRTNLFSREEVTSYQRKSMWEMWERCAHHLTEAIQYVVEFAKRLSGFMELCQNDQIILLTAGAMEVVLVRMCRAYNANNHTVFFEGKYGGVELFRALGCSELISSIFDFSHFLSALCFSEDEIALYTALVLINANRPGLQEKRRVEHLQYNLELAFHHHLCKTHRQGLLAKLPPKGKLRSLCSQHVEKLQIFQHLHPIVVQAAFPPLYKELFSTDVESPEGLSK
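Schneider cells (Drosophila), stable Gal4 DBD–ROR gamma + UAS-luc; 1 hr cmpd preincubation; Cu2+ induction 700 uM final; 20 hr ambient; luminescence.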
KB-3-1 cytotox: qHTS assay for MDR1-selective chemotherapeutics: Primary screen using the parental adenocarcinoma cell KB-3-1. 1.4% of 400,000 active. Potency, µM (doses to about 46.1 µM), actives largely listed as cytotoxic. AID 1347075, 2019. KB-3-1 viability, CellTiter-Glo ATP luminescence, 72 h; further: on the % scale 0 is the no-effect control and ±100 the full control effect; nearly all actives have a fitted effect of over 60% in size
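Parental KB-3-1 viability, qHTS format: 72 h compound exposure, 37 °C; CellTiter-Glo; media-only wells and DMSO plates as controls; concentration-effect fits on corrected data.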
MCF10A rerep: A quantitative high throughput screen for small molecules that induce DNA re-replication in MCF 10a normal breast cells | MCF 10A DNA re-replication, Hoechst nuclear intensity, 48 h | Potency, µM (doses to about 46.1 µM), for the others: top-dose activity, positive = re-replication, actives largely listed as activators | 2.9% of 350,000 active; further: % of control where 0% means no effect; nearly all actives have a fitted effect of over 50% in size
KB-V1 cytotox: qHTS assay for MDR1-selective chemotherapeutics: Primary screen using the drug-selected MDR subline cells KB-V1. KB-V1 MDR cells viability, CellTiter-Glo, 72 h. Potency, µM (highest dose often 46.1 µM), most hits filed as cytotoxic. 3.4% of 400,000 active. AID 1347076, 2019; further: on the % scale 0 is the no-effect control and ±100 the full control effect; nearly all actives have a fitted effect of over 60% in size
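Compound-treated KB-V1 multidrug-resistant cells, 72 h, 37 degrees C; viability by CellTiter-Glo. Fitted qHTS curves give the values.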
* marks the source's active call; other numbers are inactive results; i = inactive; ? = inconclusive; / = not tested or not shown; [ ] = dose if it differs, or a comment. A selection: hits, their analogues and other compounds. The true share with any hit is near 10%. The call rests on the fitted dose curve; in most records, active means well fitted curve in the direction sought with a large enough effect; inconclusive means small, poorly fitted or top-dose-only effect, or another doubt; inactive means no such curve, though single readings can be large; an effect the other way counts as inactive or inconclusive. Potency means the concentration at half of the fitted maximal effect.

SMILES	SW480 rerep	VP16 counter	RORg inh	KB-3-1 cytotox	MCF10A rerep	KB-V1 cytotox
Cc1cccc(N2CCN(C(=O)c3cc4c(=O)[nH]c5ccc(C)cc5c4s3)CC2C)c1 (centres undefined)	/	/	/	i	/	i
COc1ccc(S(=O)(=O)N2CCCC2CNC(=O)C(=O)Nc2ccc(C)cc2)cc1 (centres undefined)	-84%	/	/	i	2%	i
Cc1cccc(N2CCN(C(=S)Nc3ccc4nc(N5CCOCC5)cc(C)c4c3)CC2C)c1 (centres undefined)	?	?	?	i	12µM*	i
O=C1CC(C(=O)N(c2ccc(F)cc2)C(C(=O)NC2CCCC2)c2ccccn2)CS1 (centres undefined)	-5%	-3%	6%	i	5%	12µM*
COc1cccc(Oc2nc(-c3ccccc3O)nc3ccccc23)c1	-10%	4%	-35%	i	-3%	i
CCc1ccc(OCC(=O)Nc2ccncc2)cc1	-11%	3.5µM*	39%[1.91 µM]	i	8%	i
Cc1cc(C)c(OCCCCNCc2ccccc2)c(Cl)c1	?	-5%	-44%	?	23µM*	8.2µM*
COc1ccc(CCn2c3c(c(=O)[nH]c2=O)C(NC(=O)c2ccc(C(C)(C)C)cc2)(C(F)(F)F)C(=O)N3)cc1OC (centres undefined)	/	/	/	i	/	i
CC(=O)N/N=C(\C)c1cccc(C(F)(F)F)c1	-5%	18%	-2%	i	-16%	?
COC(=O)c1sc2cccc(F)c2c1S(=O)(=O)N1CCN(c2ccc(F)cc2)CC1	/	/	/	i	/	i
O=C(N/N=C/c1cc2c(cc1[N+](=O)[O-])OCO2)c1ccc2c(c1)OCO2	-9%	2%	17%	i	0%	i
O=C(Nc1ccccc1)c1cc([N+](=O)[O-])ccc1NCc1cccnc1	1.3µM*	-8%	?	i	0%	i
COc1ccc(NC(=O)CN2C(=O)CSc3ccc(S(=O)(=O)N(C)C)cc32)cc1OC	/	/	/	i	/	?
Cn1nnnc1SCC1=C(C(=O)O)N2C(=O)C(NC(=O)Cn3nc(C(F)F)cc3C3CC3)C2SC1 (centres undefined)	2%	-15%	13%	i	0.58µM*	?
[O-][N+](=C(c1ccccc1)c1ccccc1)c1ccccc1	2%	/	/	i	?	i
COc1ccc(-c2sc3ccccc3c2/C=C/c2ccc(N)cc2)cc1	-3%	/	/	i	?	i
CCS(=O)(=O)N1Cc2ccccc2CC1C(=O)NCC12CC3CC(CC(C3)C1)C2 (centres undefined)	15%	9%	6%	i	5%	23µM*
Cc1ccc(OCCCOc2cccc3cccnc23)cc1C	10%	?	14µM*	i	25%	i
COc1ccc(OC)c(S(=O)(=O)NCCc2sc(-c3cccnc3)nc2C)c1	/	/	/	i	/	?
Cc1cccc(CCNC(=O)c2cccc(N3CCCC3=O)c2)c1	-4%	-15%	10µM*	i	1%	i
Cc1ccc(C)c(-c2nc3ccc(N)cc3[nH]2)c1	?	7%	35%	?	?	?
COc1ccc2oc(=O)c(C(=O)Nc3cccc(C(C)=O)c3)cc2c1	1%	5.6µM*	2µM*	i	-2%	i
CCOc1ccccc1NC(=O)Cn1c(=O)ccc2cc(S(=O)(=O)N3CCCC3)ccc21	/	/	/	i	/	i
Cc1cccnc1N(C(=O)Nc1ccccc1)C1=NCC(C)(C)S1	0%	?	10µM*	i	12%	i
CC(C)Cn1c(SCC(=O)N2CCCc3ccccc32)nc2ccccc2c1=O	?	-4%	2%	i	21µM*	?
SMILES	SW480 rerep	VP16 counter	RORg inh	KB-3-1 cytotox	MCF10A rerep	KB-V1 cytotox
O=C(NCc1ccccc1)c1ccc(-c2ccc(F)cc2)o1	-9%	-3%	24%	i	16%	18µM*
Cc1ccc(S(=O)(=O)NCC2NCCc3ccccc32)cc1 (centres undefined)	-5%	6%	18µM*	i	-6%	?
COC(=O)[C@]12CCCCC=C1N(Cc1ccco1)C(=O)[C@H](CC(=O)NCc1ccc(C)o1)C2	/	/	/	i	/	i
C#CCN1C(=O)S/C(=C\c2ccc(-c3ccc(C(=O)O)cc3C)o2)C1=O	20%	-11%	?	i	-6%	i
CCn1c(=O)c(=O)n(CC)c2cc(N3CCCCC3)c(NC(=O)c3cccc(OC)c3)cc21	/	/	/	i	/	i
C=C(C)COc1ccc(-c2[nH]ncc2Oc2ccccc2OCC)c(O)c1	?	-9%	-7%	?	16µM*	i
Cc1cccc(-c2nc3c4ccccc4n(CC(=O)Nc4cccc(F)c4)c(=O)n3n2)c1	/	/	/	i	/	?
Cc1c(C(=O)NCc2cccnc2)oc2ccc(S(=O)(=O)N3CCCCCC3)cc12	-2%	/	21%[0.365 µM]	?	1%	5.2µM*
COc1cc(OC)cc(C(=O)Nc2ccccc2C(=O)NC2CC2)c1	?	/	/	?	?	6.5µM*
O=C(Nc1cccnc1)c1ccccc1NS(=O)(=O)c1ccc(F)cc1	-5%	-2%	?	?	8%	21µM*
CC(=O)OC[C@@H]1O[C@@H](O/N=C2/C[C@@H](O)[C@@H](O)[C@@H]3[C@@H]4C(=O)N(C5CCCCC5)C(=O)[C@H]4CC[C@H]23)[C@H](OC(C)=O)[C@H](OC(C)=O)[C@@H]1OC(C)=O	/	1%[10 µM]	-15%[10 µM]	/	/	/
O=C(NCCc1cccs1)c1ccc(Cl)c(Cl)c1	-2%	8%	29%	i	-1%	?
CCN(CC)S(=O)(=O)c1cccc(C(=O)NCC2CCCCC2)c1	-1%	1%	31%	?	7%	12µM*
N#CC1(O)CCCCC1	/	-6%	23%	/	/	/
CC1CCN(S(=O)(=O)N2CCC(C(=O)NC(C)c3ccccc3)CC2)CC1 (centres undefined)	/	/	/	i	/	?

From PubChem BioAssay
